# Screening results: PubChem BioAssay, National Center for Advancing Translational Sciences (NCATS)
# Casp7 inh = blocks human caspase-7 allosterically or competitively. recombinant caspase-7, Ac-DEVD-AFC fluorescence rate. Potency, µM (series often up to 57.5 µM), without a hit: at the top dose activity change, negative = inhibition, actives largely listed as inhibitors. 75,000 compounds, 0.02% hits; active = well fitted inhibition curve with a large enough effect in the main read-out, with a control signal flat, not every such curve was filed as active; inconclusive = small, poorly fitted or top-dose-only effect, or a change in a side signal; also: % of control where 0% means no effect
# Caspase-1 inhib = blocks human caspase-1 allosterically or competitively; Caspase-1 enzyme, Ac-WEHD-AFC fluorogenic rate; Potency, µM (series often up to 57.5 µM), for inactives: at the highest dose activity change, negative = inhibition, hits mostly inhibitors; 75,000 compounds, 0.03% hits;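 also: plate controls were vehicle for no effect and no substrate for full effect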
# p53ts 39C kill = p53ts cell cytotoxicity, nonpermissive temperature. Potency, µM (top dose mostly 46.1 µM), for the others: top-dose activity change, negative = cell killing, hits mostly cytotoxic. 130,000 compounds, 1.5% hits. H1299-p53A138V viability at 39C, ATP luminescence, 24 h; also: % is scaled to controls: 0 for no effect and ±100 for the full control effect; nearly all actives have a fitted effect of over 55% in size
# IkB sig inh = suppresses IkB signaling in ABC-DLBCL reporter cells. ABC-DLBCL IkBa-CBG/CBR dual luciferase ratio, 4 h; response scale: scaled: untreated 0%, proteasome inhibitor 100%. Potency, µM (doses to about 57.1 µM), for the others: at the top dose IkBa stabilization activation. 110,000 compounds, 0.04% hits. AID 445; active = well fitted curve in the direction sought with a large enough effect in the signal ratio, not every such curve was filed as active; inconclusive = small, poorly fitted or top-dose-only effect, or a change in a side signal; the % refers to the signal ratio;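 also: the direction sought is a rising ratio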
#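 In this assay, an IκBα–CBG68 fusion accumulates when IKK-driven degradation is blocked; native CBR normalizes for cell number. OCI-Ly3 cells were treated 4 h with compound and doxycycline, then green and red light read after Chroma-Glo addition.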
# Luciferase inh = firefly luciferase inhibition | 72,000 compounds, 2.2% hits | purified firefly luciferase, luminescence, 8 min | P08659 | Potency, µM (series often up to 57.1 µM), for the others: at the top dose activity change, negative = inhibition, hits mostly inhibitors; also: % is scaled to controls: 0 for no effect and ±100 for the full control effect; nearly all actives have a fitted effect of over 40% in size
#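 Titration-based qHTS; buffer 50 mM imidazole pH 7.2, 50 mM KCl, 7 mM MgCl2, 10 uM ATP, 0.01% Tween 20, 0.05% BSA; luciferase/luciferin detector mix added after compound; 8 min, ambient; luminescence.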
# p53ts 32C kill = p53ts cell cytotoxicity, permissive temperature | Potency, µM (series often up to 46.1 µM), for the others: at the top dose activity change, negative = cytotoxicity, usual class: cytotoxic | AID 924 | 130,000 compounds, 0.93% hits | H1299-p53A138V at 32C, ATP luminescence viability, 24 h;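 also: 0% = DMSO and -100% = full killing by reference compound; nearly all actives have a fitted effect of over 55% in size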
#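 H1299-p53 A138V cells (temperature-sensitive p53) exposed 24 h to up to 46 uM compound at 32C, where p53 is wild-type in conformation. Viability read as ATP luminescence and normalised to DMSO and 100 uM tamoxifen. AC50 fitted with the Hill equation.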
# Numbers without * were called inactive; ? = inconclusive; / = no result given; ! = not active in a repeat; [ ] = dose if it differs, or a comment. Hits are enriched below; roughly 2.5% of the tested compounds scored in any of these assays. Unless noted, calls follow the shape of the dose curve; as a rule, active = well fitted curve in the direction sought with a large enough effect; inconclusive = small, poorly fitted or top-dose-only effect, or another doubt; inactive = no such curve, though single readings can be large; an effect the other way counts as inactive or inconclusive. Potency is read from the fitted curve at half-maximal effect.
SMILES,Casp7 inh,Caspase-1 inhib,p53ts 39C kill,IkB sig inh,Luciferase inh,p53ts 32C kill
Nc1ccc(-c2nc3ccc(-c4nc5ccc(N)cc5[nH]4)cc3[nH]2)cc1,-7%,3%,11%,/,/,-14%
Cc1ccc(C2=CC(c3ccccc3C)n3c(nc4ccccc43)N2)cc1 (configuration not stated),/,/,5µM*,?,/,?
COc1ccc(NC(=O)CSc2oc(-c3ccc(C)cc3)nc2S(=O)(=O)c2ccc(C)cc2)c(OC)c1,/,/,-10%,-2%,/,5%
COc1cc2c(cc1NC(=O)COC(=O)Cn1cnc3ccccc31)oc1ccccc12,-4%,-2%,-2%,2%,16µM*,5%
O=C1C(SCCO)=C(SCCO)C(=O)c2ccccc21,-11%,16µM*,0.79µM*,?,-1%,0.63µM*
Cc1ccc(NC(=O)CN2C(=O)c3ccccc3Sc3ccc(C(=O)N4CCOCC4)cc32)cc1C,/,/,-4%,?,/,24%
O=C(Nc1cccnc1)c1cccnc1,/,/,-5%,/,0%[25.5 µM],-10%
Cc1cc(-c2ccc(N=Nc3ccc4c(S(=O)(=O)O)cc(S(=O)(=O)O)c(N)c4c3O)c(C)c2)ccc1N=Nc1ccc2c(S(=O)(=O)O)cc(S(=O)(=O)O)c(N)c2c1O,-10%,-9%,16µM*,?,32µM*,13µM*
N#C/C(C(=O)c1ccccc1)=C1/CCCN1,-3%,-4%,7%,4%,2%,-2%
COc1ccc(OC)c(S(=O)(=O)Nc2ccc(O)c(Sc3ncn[nH]3)c2)c1,-3%,-1%,14%,-2%,2%,3%
Cc1cccc(NC(=O)c2cc(-c3ccc4c(c3)OCCO4)on2)c1,/,/,1µM*,?,/,1µM*
COc1cccc2cc(-c3cn4cccc(C)c4n3)c(=O)oc12,-16%,?,-5%,-1%,-7%,-10%
Cc1cc(C(=O)CNCc2ccco2)c(C)n1-c1ccc(F)cc1,-7%,-10%,?,?,25µM*,?
O=C(Nc1ccccc1C(=O)NCc1ccco1)c1ccccc1,-1%,-4%,-3%,1%,0%,7%
Cc1sc2ncnc(N3CCCCC3C)c2c1C (configuration not stated),-1%,1%,-20%,?,1%,2%
COc1cccc2cc(-c3nc(-c4ccc(C)cc4)c(C)s3)c(=O)oc12,/,/,-5%,-3%,/,7%
COc1cccc(NC(=O)Cn2c(SCC(=O)N3CCOCC3)nc3ccccc32)c1,0%,0%,0%,0%,0%,-13%
CCCN(CCC)c1ncnc2c1cnn2-c1ccc(OC)cc1,-2%,-2%,?,-2%,16µM*,?
O=C(O)c1ccc2nc(-c3cc4cccc(O)c4oc3=O)[nH]c2c1,/,/,?,?,/,10µM*
CCN(CC)CCNC(=O)c1cc2c(=O)[nH]c3ccc(C)cc3c2s1,/,/,0%,-1%,/,1%
O=C(Nc1ccc(-c2nnc(-c3ccccc3)o2)cc1)C(F)(F)F,1%,0%,?,/,/,-25%
CCc1ccc(-c2cn3nc(CC)sc3n2)cc1,/,/,6.3µM*,73%,/,13µM*
O=C(c1ccc(Cl)cc1)N1CCCCC(Sc2nnc(-c3ccc4c(c3)OCO4)o2)C1=O (configuration not stated),-1%,-1%,?,1%,13µM*,7.9µM*
CC(O)/C=C/c1cccc[n+]1C (configuration not stated),-1%,0%,7%,1%,-3%,-2%
COc1cccc(C2CC(C(F)(F)F)n3nc(C(=O)NCc4cccnc4)cc3N2)c1 (configuration not stated),-1%,3%,15%,1%,-1%,2%
SMILES,Casp7 inh,Caspase-1 inhib,p53ts 39C kill,IkB sig inh,Luciferase inh,p53ts 32C kill
N#Cc1sc2nc(-c3ccccc3)cc(-c3ccco3)c2c1N,25µM*,/,0%,21%,-10%,-6%
CN(C)c1ccc(NC(=O)c2cccc(N3C(=O)CCC3=O)c2)cc1,0%,0%,?,10%,13µM*,?
COc1ccc(N2CCN(C(=O)Cn3cnc4sc(C)c(S(=O)(=O)N5CCC(C)CC5)c4c3=O)CC2)cc1,/,/,9%,?,/,9%
COc1ccc(C(=O)Nc2ccc(OC)c(OC)c2)cc1,-1%,0%,?,0%,25µM*,?
O=C(c1ccco1)[C@@H]1[C@@H]2C(=O)N(c3ccc(F)cc3)C(=O)[C@@H]2C2c3ccccc3C=CN21 (some centres not stated),13µM*,/,-6%,?,-3%,-5%
CCCN(CCC)S(=O)(=O)c1ccc(C(=O)Nc2cccc(-c3nc4ccccc4[nH]3)c2)cc1,/,/,-16%,?,/,-6%
CCN(CCCNC(=O)c1cc2c(=O)n(C)c3ccccc3c2s1)Cc1ccccc1,/,/,13µM*,?,/,1%
COc1cccc(-c2cc(C(=O)NC3CCCC3)no2)c1,0%,0%,?,?,16µM*,?
CC(=O)c1cc(-c2ccccc2)n(CC(=O)NC2CCCCCC2)c1C,/,/,46%,-1%,/,1%
CCc1ccccc1NC(=O)CSc1nc(-c2ccccc2OC)nc2c1Cc1c(CO)cnc(C)c1O2,/,/,-14%,?,/,8%
Cc1cc(C(=O)Nc2sc3c(c2C#N)CCCC3)no1,-2%,-1%,13µM*,0%,13µM*,6.3µM*
CC(C)c1nnc(NC(=O)c2nc(SCc3ccc(F)cc3)ncc2Cl)s1,/,/,-20%,6%,/,-3%
CC(C)Oc1cc(O)c2c(=O)c(-c3ccc(O)cc3)coc2c1,-3%,-2%,?,-3%,13µM*,?
O=C(c1ccco1)N1CCN(S(=O)(=O)c2ccc3c(c2)CCN3C(=O)C2CC2)CC1,0%,1%,-6%,-1%,2%,3%
Cc1ccc(-c2nc(-c3cccnc3)no2)c(C)c1,0%,-1%,?,0%,13µM*,?
COc1ccc(-c2cc(C(F)(F)F)nc(S(=O)(=O)CCCC(=O)Nc3ccccc3C(F)(F)F)n2)cc1OC,/,/,5µM*,?,/,?
Nc1c(C(=O)NCc2ccc(Cl)cc2Cl)nnn1Cc1ccc(Br)cc1,/,/,-9%,?,/,-7%
O=C(OCC(=O)c1ccco1)c1ccc2ncsc2c1,-2%,1%,2%,1%,-12%,9%
CC(=O)OCCNc1cc(N2CCN(C)CC2)c2noc3c2c1C(=O)c1ccccc1-3,-26%,?,-17%,4%,-19%,-9%
COc1ccc(CC(=O)Nc2cccc(-c3nnc(-c4ccccc4)o3)c2)cc1OC,-5%,-2%,2%,?,-15%,-20%
CCC(=O)Nc1cccc(-c2nnc(SCC(=O)c3ccccc3)n2C)c1,1%,-2%,-4%,16%,16µM*,-6%
O=C(O)c1cccc(COc2ccccc2Cl)c1,-4%,-10%,13µM*,?,6.3µM*,10µM*
Nc1nc(Sc2ccc([N+](=O)[O-])c3nonc23)c2[nH]cnc2n1,2%[11.5 µM],2%[11.5 µM],?,4µM*,-15%[11.4 µM],?
